A number with no mark means an inactive call. Results filed as inconclusive are left out. Active and inactive are the calls of the source. Unless noted, the call rests on the fitted dose curve; in most records, active means well fitted curve in the direction sought with a large enough effect in the repeat runs; inconclusive means weak or mixed curves; inactive means no such curve, though single readings can be large; an effect the other way counts as inactive or inconclusive.

Assay [1] deals with Progesterone receptor (Homo sapiens) (UniProt P06401). As to the kind of experiment: qHTS assay to identify small molecule agonists of the progesterone receptor (PR) signaling pathway (AID 1346784; calls by dose curve; further: nearly all actives have a fitted effect of over 30% in size). A digest of the protocol:
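Using charcoal-stripped serum (2%) to limit endogenous steroids, PR-UAS-bla HEK 293T cells received compounds for 16 hr at 37C after 6 hr plating; beta-lactamase FRET fluorescence was recorded following 2 hr substrate loading at room temperature.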
In general terms: In qHTS, concentration-response curves come from the screen itself.

For assay [2] the target is unchanged. Nature of the assay: qHTS assay to identify small molecule antagonists of the progesterone receptor (PR) signaling pathway (AID 1346795; active means well fitted inhibition curve with a large enough effect in the signal ratio in the repeat runs, not every such curve was filed as active; the % refers to the signal ratio; further: potency means the concentration at half of the fitted maximal effect). In outline: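 Inhibition of R5020-induced (1 nM final) beta-lactamase reporter signal in PR-UAS-bla HEK293T cells was scored by FRET fluorescence after overnight (16 hr) compound treatment.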
Assay [3] can be described thus: qHTS assay to identify small molecule agonists of the progesterone receptor (PR) signaling pathway - cell viability counter screen (AID 1346799; calls by dose curve; further: nearly all actives have a fitted effect of over 45% in size). In outline: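 Cytotoxicity in PR-bla HEK293T cells: 16 h compound, 37C; CellTiter-Glo added post-FRET read; luminescence after 30 min RT.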
The nature of assay [4]: qHTS assay to identify small molecule antagonists of the TGF-beta/Smad signaling pathway - cell viability counter screen (AID 1346824). Further: nearly all actives have a fitted effect of over 50% in size. A digest of the protocol: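 SBE-bla HEK 293T cells were plated overnight at 37 C, then given compounds in DMSO plus TGF-beta1 (added as 0.25 ng/mL solution) for 5 hr. After the bla read, CellTiter-Glo was added to the same wells and luminescence read after 30 min at room temperature.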

The nature of assay [5]: qHTS assay to identify small molecule agonists of the TGF-beta/Smad signaling pathway - cell viability counter screen (AID 1346829). Further: top concentration of the series differs between compounds; nearly all actives have a fitted effect of over 45% in size. A digest of the protocol:
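HEK 293T SBE-bla line, 5 hr compound exposure at 37 C, multiplexed CellTiter-Glo viability read by luminescence.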

Assay [6] in a line: Caspase-3/7 induction in CHO-K1 cells by small molecules, qHTS cell viability counter screen (AID 1346979). Further: nearly all actives have a fitted effect of over 35% in size. Further: potency means the concentration at half of the fitted maximal effect. A digest of the protocol: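 To flag cytotoxic compounds, treated CHO-K1 wild-type cells were given CellTiter-Fluor at 16hr and read fluorescently after 1hr at 37C; the caspase-3/7 luminescence was measured in these same wells.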
Assay [7] is described as follows: Caspase-3/7 induction in CHO-K1 cells by small molecules, qHTS assay (AID 1346980). Further: nearly all actives have a fitted effect of over 15% in size. A digest of the protocol: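 Wild-type cells were seeded at 1,500 per well and settled 5 hr at 37 C, 5% CO2, then exposed to DMSO-dissolved compounds for 17 hr. Caspase-Glo 3/7 reagent was added, and luminescence was read after 30min at room temperature.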
For assay [8], the target named is Nuclear receptor subfamily 1 group I member 2 (Homo sapiens) (UniProt O75469). Nature of the assay: Human pregnane X receptor (PXR) small molecule agonists, qHTS assay (AID 1346982). Further: nearly all actives have a fitted effect of over 35% in size. Further: potency means the concentration at half of the fitted maximal effect. In outline: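 Agonist mode qHTS: PXR-Luc HepG2 cells plated 5 hr before DMSO-dissolved compounds were pinned in, cultured 24 hr at 37 C, 5% CO2; ONE-Glo luminescence readout.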
The target in assay [9] is Nuclear receptor subfamily 1 group I member 2 (Rattus norvegicus) (UniProt Q9R1A7). As to the kind of experiment: Rat pregnane X receptor (rPXR) activation by small molecules, qHTS assay (AID 1346983). Further: nearly all actives have a fitted effect of over 20% in size. Further: potency means the concentration at half of the fitted maximal effect. As to conditions: rPXR luciferase reporter cells, One-Glo luminescence, 24 h; max activation: active compounds read high. In outline:
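Cell-based rPXR luciferase reporter assay, 2,000 cells per well, rested 5hr at 37 C before compound addition in DMSO, then 24 hr at 37 C. One-Glo reagent was added and luminescence read after 30 min at room temperature.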

Assay [10] addresses Nuclear receptor subfamily 1 group I member 2 (Homo sapiens) (UniProt O75469). As to the kind of experiment: CYP3A4 induction through human pregnane X receptor (PXR) by small molecules, qHTS assay (AID 1346984). Further: nearly all actives have a fitted effect of over 40% in size. In outline:
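Steps: seed DPX-2 cells, 5 hr at 37C; pin-transfer compounds; 24 hr at 37C; add Luciferin-IPA (3uM final), 3 hr at 37C; add One-Glo, 30 min RT; read luminescence.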

Assay [11] concerns the target Cytochrome P450 2D6 (Homo sapiens) (UniProt P10635). As to the kind of experiment: Cytochrome P450 Family 2 Subfamily D Member 6 (CYP2D6) small molecule antagonists: luciferase reporter qHTS assay (AID 1671196). Further: nearly all actives have a fitted effect of over 50% in size. Further: potency means the concentration at half of the fitted maximal effect. On activity change, negative = inhibition: series mostly up to about 120 µM. In outline: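 P450-Glo format: CYP2D6 converts a proluciferin substrate to luciferin in an NADPH-driven reaction lasting 1 h at room temperature. Light output, proportional to CYP2D6 activity, reflects interference by test chemicals.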

Assay [12] in a line: qHTS assay to identify small molecule antagonists of the progesterone receptor (PR) signaling pathway - cell viability counter screen (AID 1346798). Further: series mostly up to about 92 µM; nearly all actives have a fitted effect of over 50% in size. A digest of the protocol:
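ATP content as viability readout: CellTiter-Glo luminescence, 30 min room temperature, in PR-UAS-bla HEK293T cells after 16 hr compound/R5020 treatment at 37C and 5% CO2.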

The nature of assay [13]: qHTS assay to identify small molecule agonists of the TGF-beta/Smad signaling pathway (AID 1346859; active means well fitted activation curve with a large enough effect in the signal ratio in the repeat runs, not every such curve was filed as active; the % refers to the signal ratio; further: series mostly up to about 77 µM). A digest of the protocol: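 Stable Smad binding element-beta-lactamase HEK 293T cells; 5 hr compound exposure at 37 C under 5% CO2; 2 hr room-temperature substrate step; fluorescence excited at 405 nm, collected at 460 nm and 530 nm.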
Assay [14] has as its target Thyrotropin-releasing hormone receptor (Homo sapiens) (UniProt P34981). Nature of the assay: qHTS assay to identify small molecule antagonists of the thyrotropin-releasing hormone receptor (TRHR) signaling pathway (AID 1346877; active means well fitted inhibition curve with a large enough effect in the repeat runs, not every such curve was filed as active; further: series mostly up to about 51 µM). In outline:
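Cells (TRHR-HEK293) are plated and kept 18 h at 37 °C/5% CO2. A calcium-sensitive dye is added for 2 h, compound follows for 5 min at room temperature, and TRH is then given at 1 nM final.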

Assay [15] has the same target. Nature of the assay: qHTS assay to identify small molecule agonists of the thyrotropin-releasing hormone receptor (TRHR) signaling pathway (AID 1346891; calls by dose curve;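 further: HEK293 cells expressing TRHR with calcium dye readout; series mostly up to about 58 µM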). In outline:
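In 1536-format, 1500 TRHR-Hek293 cells per well grew 18 h, took up calcium dye for 2 h at 37 °C, received compound, and were read kinetically; 15-point titrations, triplicates.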

Assay [16] in a line: Caspase-3/7 induction in HepG2 cells by small molecules, qHTS assay (AID 1346978). Further: nearly all actives have a fitted effect of over 15% in size. A digest of the protocol:
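Wild-type HepG2 cells (2,000/well) were settled 5 h at 37 C, 5% CO2, then exposed to compounds in DMSO for 17 h. Caspase-3/7 activity was read by luminescence 30 min after adding Caspase-Glo 3/7 reagent at room temperature.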

The nature of assay [17]: Caspase-3/7 induction in HepG2 cells by small molecules, qHTS cell viability counter screen (AID 1346981). Further: series mostly up to about 92 µM; nearly all actives have a fitted effect of over 30% in size. In outline: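 Steps: seed 2,000 HepG2 cells per well; incubate 5 hr at 37 C; pin-add compounds in DMSO; incubate 16 hr; add CellTiter-Fluor; after 1 hr at 37 C and 5% CO2, read fluorescence.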
Assay [18] is described as follows: qHTS assay to identify small molecule agonists of the estrogen receptor alpha (ER-alpha) signaling pathway in the presence of an antagonist - cell viability counter screen (AID 1259386).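 Further: series mostly up to about 92 µM; cells exposed to compounds for 22 h at 37 °C before the viability read; nearly all actives have a fitted effect of over 30% in size.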 In outline: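 Cells are starved of estrogens for 5 days in charcoal-stripped serum, seeded for 24hr and co-treated with ICI-182,780 (10.0nM final) and test compounds. After 22hr at 37C, viability is read as CellTiter-Fluor fluorescence.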

A short description of assay [19]: Human pregnane X receptor (PXR) small molecule agonists, qHTS cell viability counter screen (AID 1346977). Further: nearly all actives have a fitted effect of over 50% in size. In outline: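 Readout is CellTiter-Fluor fluorescence from PXR-Luc HepG2 cells. Plated cells rested 5hr, then were treated with compounds for 24hr at 37C and 5% CO2, with reagent present during the last hour.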
On the % scale 0 is the no-effect control and ±100 the full control effect.

Chain of Nuclear receptor subfamily 1 group I member 2 (Rattus norvegicus) (Q9R1A7 whole entry, looked up): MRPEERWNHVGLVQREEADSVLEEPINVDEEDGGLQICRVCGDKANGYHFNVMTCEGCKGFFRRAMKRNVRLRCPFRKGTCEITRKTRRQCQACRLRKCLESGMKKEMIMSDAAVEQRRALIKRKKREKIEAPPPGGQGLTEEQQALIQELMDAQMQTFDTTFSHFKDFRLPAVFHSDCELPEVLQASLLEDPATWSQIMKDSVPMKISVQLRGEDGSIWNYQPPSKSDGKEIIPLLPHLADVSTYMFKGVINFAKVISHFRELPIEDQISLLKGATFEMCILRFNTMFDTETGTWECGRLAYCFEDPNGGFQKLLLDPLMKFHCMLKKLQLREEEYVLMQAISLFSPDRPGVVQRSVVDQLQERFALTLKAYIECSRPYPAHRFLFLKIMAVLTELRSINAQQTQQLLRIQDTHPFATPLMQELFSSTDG
Chain of Cytochrome P450 2D6 (Homo sapiens) (P10635 whole entry, looked up): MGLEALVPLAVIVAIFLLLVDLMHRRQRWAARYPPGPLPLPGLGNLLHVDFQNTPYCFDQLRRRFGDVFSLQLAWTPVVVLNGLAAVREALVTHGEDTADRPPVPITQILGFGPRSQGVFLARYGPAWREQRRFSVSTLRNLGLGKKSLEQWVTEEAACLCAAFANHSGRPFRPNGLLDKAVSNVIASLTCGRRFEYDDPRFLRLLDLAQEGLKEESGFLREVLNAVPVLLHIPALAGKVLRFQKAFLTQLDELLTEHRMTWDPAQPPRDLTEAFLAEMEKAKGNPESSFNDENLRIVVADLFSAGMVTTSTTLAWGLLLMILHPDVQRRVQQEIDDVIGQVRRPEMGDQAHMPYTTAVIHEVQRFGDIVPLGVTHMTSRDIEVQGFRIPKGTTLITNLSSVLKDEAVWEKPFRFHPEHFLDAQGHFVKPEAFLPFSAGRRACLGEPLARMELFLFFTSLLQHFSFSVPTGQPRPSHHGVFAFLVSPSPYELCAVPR
Chain of Thyrotropin-releasing hormone receptor (Homo sapiens) (P34981 whole entry, looked up): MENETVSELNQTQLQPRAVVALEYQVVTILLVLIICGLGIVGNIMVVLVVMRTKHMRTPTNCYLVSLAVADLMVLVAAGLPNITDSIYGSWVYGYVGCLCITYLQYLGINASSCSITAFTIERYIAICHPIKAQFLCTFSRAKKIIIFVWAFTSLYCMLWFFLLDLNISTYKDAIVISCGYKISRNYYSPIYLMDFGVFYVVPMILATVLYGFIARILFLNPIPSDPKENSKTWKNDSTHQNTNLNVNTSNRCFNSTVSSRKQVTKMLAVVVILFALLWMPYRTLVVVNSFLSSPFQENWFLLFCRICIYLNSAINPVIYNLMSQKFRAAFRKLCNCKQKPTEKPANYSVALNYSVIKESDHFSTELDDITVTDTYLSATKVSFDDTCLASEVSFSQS
Chain of Progesterone receptor (Homo sapiens) (P06401 whole entry, looked up): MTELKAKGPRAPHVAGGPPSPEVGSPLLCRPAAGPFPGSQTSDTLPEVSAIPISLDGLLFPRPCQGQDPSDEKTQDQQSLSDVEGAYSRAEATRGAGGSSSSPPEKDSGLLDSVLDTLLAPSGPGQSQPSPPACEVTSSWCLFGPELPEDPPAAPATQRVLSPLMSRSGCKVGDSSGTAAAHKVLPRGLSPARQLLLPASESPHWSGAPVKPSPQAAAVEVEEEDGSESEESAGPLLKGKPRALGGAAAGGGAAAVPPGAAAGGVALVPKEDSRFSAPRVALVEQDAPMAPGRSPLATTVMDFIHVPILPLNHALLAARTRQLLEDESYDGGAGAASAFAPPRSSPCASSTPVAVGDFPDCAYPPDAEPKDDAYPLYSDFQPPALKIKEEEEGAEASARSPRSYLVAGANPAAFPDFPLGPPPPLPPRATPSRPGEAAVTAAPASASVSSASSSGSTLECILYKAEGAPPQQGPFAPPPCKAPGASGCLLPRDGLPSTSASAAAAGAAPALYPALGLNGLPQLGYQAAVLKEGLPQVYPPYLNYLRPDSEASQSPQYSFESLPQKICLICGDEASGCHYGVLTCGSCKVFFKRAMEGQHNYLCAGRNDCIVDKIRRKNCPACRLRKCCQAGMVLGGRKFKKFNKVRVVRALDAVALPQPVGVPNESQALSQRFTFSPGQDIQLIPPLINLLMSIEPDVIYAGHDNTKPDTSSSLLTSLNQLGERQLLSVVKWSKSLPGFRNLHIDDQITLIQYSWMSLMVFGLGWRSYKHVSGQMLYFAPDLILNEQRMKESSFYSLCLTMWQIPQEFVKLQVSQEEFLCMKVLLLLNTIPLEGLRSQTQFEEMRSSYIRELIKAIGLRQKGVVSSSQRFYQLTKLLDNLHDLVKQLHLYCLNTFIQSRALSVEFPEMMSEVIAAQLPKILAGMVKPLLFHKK
Chain of Nuclear receptor subfamily 1 group I member 2 (Homo sapiens) (O75469 whole entry, looked up): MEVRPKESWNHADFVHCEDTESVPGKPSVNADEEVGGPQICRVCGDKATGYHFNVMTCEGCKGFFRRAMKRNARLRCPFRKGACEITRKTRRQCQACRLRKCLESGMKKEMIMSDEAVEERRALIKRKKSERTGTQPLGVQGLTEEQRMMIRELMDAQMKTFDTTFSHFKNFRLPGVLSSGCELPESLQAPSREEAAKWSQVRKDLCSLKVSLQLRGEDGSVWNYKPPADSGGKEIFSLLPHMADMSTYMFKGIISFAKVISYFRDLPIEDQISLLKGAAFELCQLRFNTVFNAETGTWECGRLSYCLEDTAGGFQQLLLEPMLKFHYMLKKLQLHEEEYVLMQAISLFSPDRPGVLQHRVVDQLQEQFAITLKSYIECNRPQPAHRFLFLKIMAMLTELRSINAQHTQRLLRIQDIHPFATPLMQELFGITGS

Consider `C#Cc1cccc(Nc2ncnc3cc(OCCOC)c(OCCOC)cc23)c1`, for which the Potency result in assay [1], in assay [2], in assay [3], in assay [4], in [7] and in assay [10] was “inactive” each time. For the same compound, in [11], the Potency result was “inactive”. For the same compound, the compound was called inactive in assay [5]. The Potency in [6] was 6.68 µM (active); in assay [8] it was 7.5 µM (active). The max activation in [9] is -7.82%.

As to `C=C(C)C(=O)OCCOCC`, the Potency result in assay [1], in assay [12], in assay [3], in assay [4], in assay [13] and in assay [15] was “inactive” throughout. Also, the Potency entry in [16], in assay [6], in assay [7], in [17] and in assay [8] was “inactive” in each case. In assay [14], the compound was classed as inactive. Further, the Potency in assay [11] is 31.9 µM (active).

On to `COc1ccc(-c2nc3ccc(C4=NNC(=O)CC4C)cc3[nH]2)cc1` (stereo not drawn), for which the Potency entry in assay [18], in assay [4], in [13], in assay [15], in assay [19] and in [16] was “inactive” throughout. Besides, the Potency result in assay [7], in [17], in assay [10] and in [11] was “inactive” in each case. For the same compound, the compound was called inactive in assay [5] and in assay [14]. Further, the values for the Potency in assay [6], in [8] and in assay [9] were 23.7 µM (active), 13.3 µM (active) and 22.4 µM (active), respectively.

`NCC(=O)O`: the activation in assay [1] is -0.192% [at 19 µM]; in [13], -0.809% [at 15.8 µM]; in assay [15], -0.0833% [at 11.8 µM]. Moreover, the activity change, negative = inhibition in assay [2] is 9.41% [at 18.9 µM]. Besides, the activity change, negative = cytotoxicity in assay [12] is -3.8% [at 18.9 µM]; in assay [3], 27.9% [at 19 µM]; in assay [5], 0.104% [at 15.8 µM]; in assay [19], 14.5% [at 19 µM]; in assay [17], 4.32% [at 19 µM]. For the same compound, the viability change, negative = cytotoxic in assay [4] is -5.27% [at 15.8 µM]. Also, in [14], the activity, negative = inhibition was -3.84% [at 10.5 µM]. In [16], the caspase activation was -0.745% [at 19 µM]. For the same compound, in [7], the caspase-3/7 activation was -1.83% [at 19 µM].

As for `COc1ccnc(CS(=O)c2nc3ccc(OC(F)F)cc3[nH]2)c1OC` (stereo not drawn), the Potency result in assay [1], in [2], in [12], in assay [4], in assay [13] and in [19] was “inactive” in each case. Also, the Potency entry in [7] and in assay [17] was “inactive” each time. Also, in [5], the call was inactive. In addition, the max activation in assay [9] is 0.184%. Besides, the Potency in assay [11] is 2.75 µM (active).

In the case of `CCCCC(CC)CN1C(=O)C2C3C=CC(C3)C2C1=O` (stereo not drawn), the Potency entry in [1], in assay [12], in assay [3], in assay [4], in [13] and in [15] was “inactive” each time. Also, the Potency result in assay [19], in assay [16], in assay [6], in assay [7] and in assay [17] was “inactive” in each case. Besides, the Potency in assay [2] is 34.4 µM (active); in [11], 31.7 µM (active). Besides, the compound was called inactive in [5] and in [14].

For `CC(C)O.CC(C)O.CCOC(=O)/C=C(\C)O.CCOC(=O)/C=C(\C)O.[Ti]`, the Potency result in assay [1], in assay [2], in assay [12], in [3], in assay [4] and in assay [13] was “inactive” throughout. Moreover, the Potency entry in assay [19], in [6], in assay [7] and in assay [17] was “inactive” in each case.
